Results on 52 compounds are retold here after ChEMBL document CHEMBL4513216, “Probing the Open Global Health Chemical Diversity Library for Multistage-Active Starting Points for Next-Generation Antimalarials” (ACS Infect Dis, 2020).

In all, about 69,000 compounds went through this assay and about 8,600 (12%) showed an effect of 50% or more. Only a selection was taken, and strong results are over-represented in it overall.

The test system of the assay is Plasmodium berghei. Kind of assay: Screen against P. berghei liver stage (PbLuc), transformed with Luciferase, at 10uM. The class given is functional, HepG2. As to conditions: tested at 10 uM.
Regarding `NC(=O)CSCC(=O)NCC1CCCC1`, the INHIBITION amounted to 50.4%.
With `O=C(CCC1CCCO1)NS(=O)(=O)c1ccc(Cl)cc1` (configuration not stated) the figure was -11.4%; with `CC(C)c1nc2c(n1C)CCN(Cc1nc(-c3ccoc3)no1)C2`, 25.6%.
With `CCN1CC(CN(C)Cc2nc(-c3ccc(F)cc3)oc2C)CC1=O` (configuration not stated) the figure was 34.2%; with `CC(=O)N1CC(C)CN(C(=O)c2cscn2)c2ccccc21` (configuration not stated), -5.26%; with `Cn1cccc1C(=O)NC[C@]12COC[C@H]1CN(Cc1nccs1)C2`, -30.6%.
With `CCN1CC(C(=O)NCc2nn(CC)c3ccccc23)CCC1=O` (configuration not stated) the figure was 65%; with `CC1=Nc2c(c(=O)[nH]n2C(C)C)C(c2cccc(OC(F)F)c2)S1` (configuration not stated), -28.4%; with `Cc1n[nH]c(CN2CCN(C(=O)C3CCC3)[C@@H]3CS(=O)(=O)C[C@@H]32)n1`, -2.79%.
Take `Cn1cc(C2CCCN2C(=O)COCCc2ccccc2)cn1` (configuration not stated): the INHIBITION came to -32%.
With `O=C(NCc1ccc(C(=O)N2CCCC2)cc1)c1cn2c(n1)CNCC2`, the INHIBITION is 16.1%.
With `O=C1CCNc2ncc(-c3ccccc3Cl)cc2CN1C1CC1` the figure was 50.2%; with `COc1ccc(CN2CCO[C@H]3[C@H](OCc4ccncc4)CC[C@@H]32)cc1`, 90.1%.
With `CC1COCCN1C(=O)Nc1cnc2c(cnn2C(C)C)c1` (configuration not stated) the figure was -27.9%; with `Cc1nc(CN2CCC(C(=O)O)(n3ccc(-c4ccco4)n3)CC2)co1`, 5.14%; with `O=C(CC1CCC2(CC1)CCN(Cc1ccncc1)CC2)N1CCCC1`, -15.2%.
With `Cc1ccc(N(C)[C@@H]2CC[C@@H]3CN(C(=O)CC4CCOCC4)C[C@@H]32)nn1` the figure was -16%.
Take `O=c1c(NCCc2ccc(O)cc2)c(NCc2ccccn2)c1=O`: the INHIBITION was found to be 23.7%.
Turning to `CCc1cc(C(=O)N2CCC(c3cc4ncccc4cn3)CC2)on1`, the INHIBITION amounted to 20.8%.
Take `CN(Cc1cn2c(n1)CN(C1CCOC1)CC2)Cc1ccco1` (configuration not stated): the INHIBITION amounted to 10%.
With `CC(C)C(=O)N1CCC2(COCc3cnc(-c4cccnc4)nc32)C1` (configuration not stated) the figure was 17.7%; with `c1cc2c(cc1OC[C@@H]1CCCN3CCCC[C@H]13)OCCO2`, 28.4%.
With `CNS(=O)(=O)CC(=O)N(Cc1c(F)cccc1F)C1CCCC1` the figure was -5.59%; with `O=C(CC1Cn2ncnc2NC1=O)Nc1cccc(C(F)(F)F)c1` (configuration not stated), 54%; with `COc1ccc(CN2C[C@H](OCC3CCOCC3)[C@H]3COC[C@H]32)cc1`, 41.8%.
With `Cc1nn(-c2ncccn2)c2c1C(c1cnn(C)c1C)SCC(=O)N2` (configuration not stated) the figure was 27.6%; with `c1cncc(CN2CCC(c3ccnc4nccn34)C2)c1` (configuration not stated), 19.99%.
With `OCc1cn(Cc2cccc(F)c2)nn1`, the INHIBITION is 28.5%.
With `c1ccc(CN2CCC3(CC2)CCN(Cc2cccs2)C3)nc1` the figure was -4.27%; with `COC(=O)Cn1ccc(=O)c2ccc(OC)cc21`, -20%; with `Cn1ccc2c(C(=O)NCCCN3CCCC3)cccc21`, 55.9%.
With `Cc1cn2c(n1)C(CNCc1cccc3c1OCO3)CCC2` (configuration not stated) the figure was 62%; with `CCCn1nc(C)c(-c2cncn2CCN(C)C2CCCC2)c1C`, -0.232%.
As to `Cc1nc(CN(C)CC2CCCN2c2cccnn2)nc2ccccc12` (configuration not stated), the INHIBITION is given as 60.9%.
With `Cc1nc(N2CCCC2)ncc1-c1cc(O)nc(N2CCCC2)n1` the figure was -11.1%; with `O=C(O)CC1COCCN1Cc1ccccc1-c1ccccc1` (configuration not stated), -4.56%; with `Cc1c(C(C)NC(=O)Nc2ccc(F)c(F)c2)cnn1C` (configuration not stated), 6.26%.
With `CO[C@H]1CO[C@@]2(CCCN(C(=O)N3CCCC3)C2)C1` the figure was 45.7%.
In the case of `OCCN1CCN(Cc2coc(-c3cccc(F)c3)n2)CC1`, the INHIBITION was determined as 48.4%.
As to `CNC(=O)[C@@H]1CC[C@@H]2[C@@H](CCN2Cc2ccccc2F)O1`, the INHIBITION is recorded as 0.804%.
Take `Cc1ccc(C(=O)N2C[C@H]3CCC[C@@]3(COCC3CCOCC3)C2)o1`: the INHIBITION is reported as 62.5%.
As to `O=C(c1ccncc1)N1CCN(Cc2cccnc2)c2ncccc2C1`, the INHIBITION was determined as 7.53%.
Turning to `Cc1nn(C)c2c(N(C)Cc3ccco3)nc(C3CC3)nc12`, the INHIBITION was 19.7%.
With `COc1ccc2c(c1)nc1n2[C@@H](CNCc2ncccc2C)COC1` the figure was 51%; with `CN(Cc1cnn(C)c1)C(=O)Nc1cccnc1-n1cccn1`, -24.9%; with `Fc1cccc(CN2CCC(c3noc(-c4cnccn4)n3)CC2)c1F`, -11.4%.
With `COC1CN(C(=O)OCC(C)C)CCC(=O)N(C)c2ccccc21` (configuration not stated) the figure was 52.5%.
With `CCOc1ccc(C(=O)N2CCCC2c2c(C)nn(C)c2OC)cn1` (configuration not stated) the figure was -105%.
Regarding `Cc1cccc2ncn(C(C)Cn3cccn3)c(=O)c12` (configuration not stated), the INHIBITION is listed as 31.7%.
With `O=C(Cc1nc(-c2ccncc2)n[nH]1)N1CCOCC1` the figure was 78.8%; with `O=C(C1CCOC1)N1CCC2(CC1)CN(c1ncccn1)CCO2` (configuration not stated), 25.2%.
Take `Cc1ccccc1CN(C)C(=O)c1cc(C2CCCN2C)ccn1` (configuration not stated): the INHIBITION is recorded as 34%.
